Results filed as inconclusive are left out. Entries that show only a call come without a potency. The source made the active and inactive calls. The call rests on the fitted dose curve; in most records, active means well fitted activation curve with a large enough effect in the repeat runs; inconclusive means weak or mixed curves; inactive means no such curve, though single readings can be large or run the other way.
Molecular target: Nuclear receptor subfamily 1 group I member 2 (Homo sapiens) (UniProt O75469)
Sequence (O75469 whole entry, looked up): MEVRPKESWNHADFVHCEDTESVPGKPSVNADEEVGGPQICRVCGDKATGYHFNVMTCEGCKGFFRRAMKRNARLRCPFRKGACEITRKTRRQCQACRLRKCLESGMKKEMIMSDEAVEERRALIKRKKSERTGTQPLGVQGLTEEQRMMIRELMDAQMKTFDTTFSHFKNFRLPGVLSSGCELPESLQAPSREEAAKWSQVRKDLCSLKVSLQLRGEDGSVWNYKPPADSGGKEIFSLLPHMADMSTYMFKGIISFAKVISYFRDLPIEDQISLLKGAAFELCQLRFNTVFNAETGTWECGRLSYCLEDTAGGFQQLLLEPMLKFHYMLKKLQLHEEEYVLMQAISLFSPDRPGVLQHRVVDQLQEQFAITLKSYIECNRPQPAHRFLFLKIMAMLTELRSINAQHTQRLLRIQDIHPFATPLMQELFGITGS
Experiment: Human pregnane X receptor (PXR) small molecule agonists, qHTS assay (AID 1346982); further: nearly all actives have a fitted effect of over 35% in size
Conditions: PXR-Luc HepG2, CYP3A4 luciferase reporter, 24 h; series mostly up to 92.4 µM
Excerpt: National Center for Advancing Translational Sciences [NCATS]
NIH Chemical Genomics Center [NCGC]
U.S. Environmental Protection Agency [EPA]
National Institutes of Environmental Health Sciences [NIEHS]
National Toxicology Program [NTP]
The human pregnane X receptor (hPXR) regulates the expression of several drug metabolizing enzymes and induction of these proteins is a major mechanism for developing drug resistance in cancer. One such key enzyme catalyzing the drug metabolism is cytochrome P450 3A4 (CYP3A4). Changes in CYP3A4 expression affect drug metabolism, thereby reducing the therapeutic efficacy and altering toxicological response to a drug and which finally causes adverse drug interaction. To screen Tox21 libraries for compounds that activate hPXR-mediated CYP3A4 gene expression, PXR-Luc HepG2 cells were used.
PXR-Luc HepG2 cells were dispensed at 2,000 per well in 5uL of assay medium containing 5% charcoal-stripped FBS into white solid bottom 1536-well plates (Corning Life Sciences, Corning, NY) using a Multidrop Combi (Thermo Scientific, Waltham, MA) dispenser. The assay plates were incubated at 37 C and 5% CO2 for 5hr, and then 23nL of compounds dissolved in DMSO and positive control were transferred using a Pintool station (Wako, San Diego, CA). The assay plates were incubated at 37C and 5% CO2 for 24hr. For luciferase read, 4uL of ONE-Glo reagent (Promega Corporation, Madison, WI) was added to each well of the assay plates using Flying Reagent Dispenser (FRD, Aurora Discovery, San Diego, CA) and incubated the assay plates at room temperature for 30min. The luminescence signal was quantified using a ViewLux plate reader (Perkin Elmer, Shelton, CT).
Potency means the concentration at half of the fitted maximal effect.

Question: Which Potency does the source give for CC(C)CCCCCCN here?
Answer: Its Potency is “inactive”.

Question: For CC/C=C\CCCCO, which Potency is on record?
Answer: Its Potency is “inactive”.

Question: How did the Potency turn out when CCCCc1ccc2cccc(S(=O)(=O)O)c2c1 was run?
Answer: Its Potency is “inactive”.

Question: With COCCOC(=O)CC#N as the compound, how does the Potency read?
Answer: The Potency was “inactive”.

Question: With Fc1ccccc1-c1ccccc1 as the compound, how does the Potency read?
Answer: Its Potency is “inactive”.

Question: With Oc1cc(O)c2c(c1)O[C@H](c1ccc(O)c(O)c1)[C@H](O)C2 as the compound, how does the Potency read?
Answer: The Potency was “inactive”.

Question: How did the Potency turn out when CCC(C(=O)NC(N)=O)c1ccccc1 (stereo not given) was run?
Answer: The Potency was “inactive”.

Question: Which Potency does the source give for CCc1cc(S(=O)(=O)O)c2cc(C(C)C)cccc1-2 here?
Answer: Its Potency is “inactive”.

Question: With CN(C)CCn1nnnc1SCC1=C(C(=O)O)N2C(=O)[C@@H](NC(=O)Cc3csc(N)n3)[C@H]2SC1 as the compound, how does the Potency read?
Answer: The Potency was “inactive”.

Question: Which Potency does the source give for NC1CCN(c2cccc(Cl)n2)CC1 here?
Answer: Its Potency is “inactive”.

Question: Which Potency does the source give for C=CCOCC(O)CS(=O)(=O)O (stereo not given) here?
Answer: Its Potency is “inactive”.

Question: For C=C(C)C1CC=C(C)C(O)C1 (stereo not given), which Potency is on record?
Answer: Its Potency is 48.8 µM (active).

Question: With CCCCOCC(C)OCC(C)O (stereo not given) as the compound, how does the Potency read?
Answer: The Potency was 27.9 µM (active).

Question: With O=C(O)c1ccc[n+]([O-])c1 as the compound, how does the Potency read?
Answer: The Potency was “inactive”.

Question: For OCC(CO)(CO)COCC(CO)(CO)CO, which Potency is on record?
Answer: The Potency was “inactive”.

Question: NC(N)=NS(=O)(=O)c1ccc(N)cc1 was tested. Which Potency did it give?
Answer: Its Potency is “inactive”.

Question: Which Potency does the source give for OCC(O)[C@@H](O)[C@H](O)[C@H](O)CO[C@H]1O[C@H](CO)[C@@H](O)[C@H](O)[C@H]1O (stereo not given in full) here?
Answer: The Potency was “inactive”.

Question: For COCc1ccc(COC)cc1, which Potency is on record?
Answer: Its Potency is “inactive”.

Question: How did the Potency turn out when CCCCCCCCC=O was run?
Answer: Its Potency is “inactive”.

Question: For CCCCCCC(=O)OCC, which Potency is on record?
Answer: The Potency was “inactive”.

Question: For C#CC(C)(O)CC(C)C (stereo not given), which Potency is on record?
Answer: The Potency was “inactive”.

Question: CC(C)c1ccc2oc3nc(N)c(C(=O)O)cc3c(=O)c2c1 was tested. Which Potency did it give?
Answer: The Potency was 0.335 µM (active).

Question: How did the Potency turn out when O=C(O)c1ccccc1S was run?
Answer: The Potency was “inactive”.

Question: With NS(=O)(=O)c1cc2c(cc1C(F)(F)F)NC(Cc1ccccc1)NS2(=O)=O (stereo not given) as the compound, how does the Potency read?
Answer: The Potency was “inactive”.

Question: For CC(C)(C)OC(=O)N1C[C@@H](F)C[C@H]1C(=O)O, which Potency is on record?
Answer: Its Potency is “inactive”.

Question: With CSc1ccc(C=O)cc1 as the compound, how does the Potency read?
Answer: The Potency was “inactive”.

Question: For CC(C)(C)N(CCO)CCO, which Potency is on record?
Answer: The Potency was 63.1 µM (active).

Question: For CC(C)(C)C(=O)/C=C/c1ccc(Cl)cc1, which Potency is on record?
Answer: Its Potency is 54.5 µM (active).

Question: Cc1c(C)n(CCN(C)C)c2ccc(C(=O)OCCN(C)C)cc12 was tested. Which Potency did it give?
Answer: Its Potency is “inactive”.

Question: How did the Potency turn out when COC(=O)c1ccc(C(=O)OC)c(C(=O)OC)c1 was run?
Answer: The Potency was “inactive”.

Question: How did the Potency turn out when CNC(=O)c1c(I)c(NC(=O)CCCCC(=O)Nc2c(I)c(C(=O)O)c(I)c(C(=O)NC)c2I)c(I)c(C(=O)O)c1I was run?
Answer: The Potency was “inactive”.

Question: With CCN1CCN(c2cc3c(cc2F)c(=O)c(C(=O)O)cn3C2CC2)CC1 as the compound, how does the Potency read?
Answer: The Potency was “inactive”.

Question: Which Potency does the source give for O=C(O)CCNC(=O)c1ccc(N=Nc2ccc(O)c(C(=O)O)c2)cc1 here?
Answer: Its Potency is “inactive”.

Question: Which Potency does the source give for COc1cc(O)cc(O)c1 here?
Answer: Its Potency is “inactive”.

Question: With CCCCCC[C@@H](CCC)C(=O)O as the compound, how does the Potency read?
Answer: The Potency was “inactive”.

Question: How did the Potency turn out when CNc1ncnc2nc[nH]c12 was run?
Answer: The Potency was 9.86 µM (active).

Question: Which Potency does the source give for OC1OC[C@@H](O)[C@H](O)[C@H]1O (stereo not given in full) here?
Answer: The Potency was “inactive”.

Question: For CCN1CCCC(OC(=O)C(c2ccccc2)c2ccccc2)C1 (stereo not given), which Potency is on record?
Answer: Its Potency is “inactive”.

Question: For Cn1cnc2c(=O)[nH]c(N)nc21, which Potency is on record?
Answer: Its Potency is “inactive”.

Question: Which Potency does the source give for CO[Si](OC)(OC)OC here?
Answer: Its Potency is “inactive”.

Reference: PubChem BioAssay (Tox21)
